Laboratory results reported in PubChem BioAssay AID1233 (SRMLSC, 2008).
Potency and affinity values are given separately. The source made the active and inactive calls.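 The calls were made as follows: active = a dose-response curve fit returns a half-maximal inhibitory concentration, extrapolated values included; inactive = the fit returns no such concentration.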

Biological target: HMG-CoA reductase [Enterococcus faecalis] (UniProt Q9FD70)
Test: class II HMG-CoA reductase inhibition potency – biochemical, Enterococcus faecalis, confirmation (AID 1233);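 also: 0% = full reaction carrier wells and 100% = background wells lacking mevalonate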
Conditions: purified E. faecalis HMGR, NADPH absorbance 340 nm kinetics; series mostly up to 100 µM; inhibition: at the top concentration

inhibition, inactive:
Cc1ccccc1NC(=O)Cn1c(CCC(=O)O)ccc1-c1cccs1 -2.46%
O=C(N/N=C/c1ccc2c(c1)OCO2)c1ccc(NS(=O)(=O)c2cccs2)cc1 -1.17%
O=C(COCc1nc2ccccc2c(=O)[nH]1)NCC1CCCCC1 -3.54%
COc1cc(SC)ccc1C(=O)NCc1ccc(C)cc1 2.66%
Cc1ccc(C(=O)O)cc1S(=O)(=O)N1CCC(C(=O)O)CC1 -3%
CCCCCC(=O)Nc1ccc(Cc2ccncc2)cc1 0.09%
O=C(Nc1ccc2c(c1)OCO2)c1ccc(COc2ccc3c(c2)CCC3)o1 -1.32%
Cc1cc(C)nc(N(C#N)CC(=O)N2CCC(C(N)=O)CC2)n1 -2.81%
CCOC(=O)c1ccc(N(C(=O)c2cnccn2)C(C(=O)NC2CCCCC2)c2cn(C)nc2C)cc1 (configuration not stated) -9.54%
CCN(CC)CCOc1nc(C)nc2c1oc1ccccc12 -5.2%
Cc1ccc(S(=O)(=O)CCC(=O)NCCN2C(=O)S/C(=C\c3ccccc3)C2=O)cc1 -4.26%
CCn1c2ccccc2c2cc(NC(=O)CSc3nnc(-c4ccc(OC)c(OC)c4)n3N)ccc21 0.13%
O=C1c2ccccc2C(=O)N1CCN1CCCCC1 -7.22%
O=[N+]([O-])c1ccc(N2CCCCC2)c(-c2nn[nH]n2)c1 -1.68%
Fc1ccc(-c2csc3[n+]2CCS3)cc1 -7.64%
Cc1ccc(C2C(C(=O)c3ccco3)=C(O)C(=O)N2c2nnc(C)s2)cc1 (configuration not stated) -3.22%
CCCn1c(=S)[nH]c2ccccc2c1=O -12.6%
CCOC(=O)c1cc2c(ccn2C)n1CC(=O)N1CCN(c2cccc(C(F)(F)F)c2)CC1 -1.25%
Cc1cc(C)c2c(=O)[nH]c(SCC(=O)N(C)C)nc2n1 -3.15%
CC1CCN(c2cc(N)c(Cl)cc2[N+](=O)[O-])CC1 -3.93%
Cc1cccc(Nc2nnc(SCC(=O)Nc3ncc(C(F)(F)F)cc3Cl)s2)c1C -4.11%
CN(CCC#N)C(=O)COC(=O)c1ccc(Cl)c(S(=O)(=O)N(C)c2ccccc2)c1 2.03%
CCn1c(C)nc2cc(S(=O)(=O)C(F)(F)C(F)C(F)(F)F)ccc21 (configuration not stated) -0.73%
Cc1cccc(C(=O)N2CCC(=O)N(C(COCc3ccccc3)Cc3ccccc3)CC2)c1 (configuration not stated) -2.57%
COc1ccc(-c2c(N)n[nH]c2C)cc1OC -6.91%
FC(F)(F)c1cnc(Oc2ccc(-c3nnco3)cc2)c(Cl)c1 -1.62%
CC[n+]1c(C)n(-c2ccccc2)c2ccc(C(=O)OC)cc21 -3.04%
COc1ccc(N2CCN(C(=O)C3CCC(Cn4c(=S)[nH]c5ccccc5c4=O)CC3)CC2)cc1 (configuration not stated) -4.08%
CCOC(=O)C(C(=O)OCC)C1CCS(=O)(=O)C1 (configuration not stated) -2.07%
COc1ccc(C(=O)CSc2nnnn2Cc2ccccc2)cc1 -2.81%
Cc1ccccc1NC(=S)NCc1ccc2c(c1)cc(C)n2C -9.31%
CCc1c(C)sc(NC(=O)C2CC2c2ccccc2)c1C(N)=O (configuration not stated) -0.13%
Cc1ccc(-c2nc3cccnc3s2)cc1NS(=O)(=O)c1ccc2c(c1)CCCC2 0.8%
CCOc1ccc(/C=N/NC(=O)CC(=O)Nc2ccc(Cl)c(Cl)c2)cc1 -0.69%
Cc1cccc(NC(=O)CSc2ccc(-c3ccc4c(c3)OCO4)nn2)c1C -26.3%
CC(=O)Nc1ccc2c(c1)OCCO2 -4.59%
CCN(Cc1ccncc1)Cc1c(O)ccc2cc(Br)ccc12 -1.49%
